Experimental data as given in PubChem BioAssay (Tox21).
Values joined by “and” are separate entries in the source; they are usually repeats but may differ in a detail not shown here. Equal values may be shown once. Records with an inconclusive call do not appear. A call without a number means that no potency is given here. Where a structure was tested more than once in an assay, its records may differ in their call. Active and inactive are the calls of the source. Unless noted, the call rests on the fitted dose curve; in most records, active means well fitted curve in the direction sought with a large enough effect in the repeat runs; inconclusive means weak or mixed curves; inactive means no such curve, though single readings can be large; an effect the other way counts as inactive or inconclusive.

How the values were obtained:
[1] = qHTS assay to identify small molecule agonists of the peroxisome proliferator-activated receptor delta (PPARd) signaling pathway - cell viability counter screen (AID 743211); further: nearly all actives have a fitted effect of over 55% in size
Procedure, shortened: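 Read-out: CellTiter-Glo luminescence, 30 min RT, measured in the same wells as the beta-lactamase reporter. Cells: GeneBLAzer PPAR delta UAS-bla HEK293H, 3000 cells/well, compound exposure 17 h at 37C.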

[2] = target: Peroxisome proliferator-activated receptor delta (Homo sapiens) (UniProt Q03181); assay: qHTS assay to identify small molecule agonists of the peroxisome proliferator-activated receptor delta (PPARd) signaling pathway (AID 743212; calls by dose curve)
Procedure, shortened: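 Cells expressing a UAS-driven beta-lactamase reporter (PPARd-bla HEK293H) were given test compounds after a 5 h settle and kept at 37 C. Reporter activity was then measured as FRET fluorescence using LiveBLAzer B/G substrate.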

[3] = qHTS assay to identify small molecule antagonists of the peroxisome proliferator-activated receptor delta (PPARd) signaling pathway - cell viability counter screen (AID 743213); further: nearly all actives have a fitted effect of over 50% in size
Procedure, shortened: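 HEK293H PPARd UAS-bla cells, 5 h pre-incubation, compound + L165041 300 nM final, 17 h 37 C; B/G FRET substrate 2 h RT; then CellTiter-Glo 30 min RT, luminescence.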

[4] = qHTS assay to identify small molecule agonists of the farnesoid-X-receptor (FXR) signaling pathway - cell viability counter screen (AID 743218); further: nearly all actives have a fitted effect of over 45% in size
Procedure, shortened: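 Quantitative HTS counter screen measuring ATP-based viability via CellTiter-Glo luminescence in HEK 293T cells carrying a UAS-driven beta-lactamase reporter, after 16 h compound exposure at 37 C.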

[5] = target: Bile acid receptor (Homo sapiens) (UniProt Q96RI1); assay: qHTS assay to identify small molecule agonists of the farnesoid-X-receptor (FXR) signaling pathway (AID 743220; active means well fitted activation curve with a large enough effect in the signal ratio in the repeat runs, not every such curve was filed as active; the % refers to the signal ratio)
Procedure, shortened: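 FXR-UAS-bla HEK 293T cells carrying a UAS-driven beta-lactamase reporter were plated for 5 h at 37C/5% CO2, then exposed to DMSO-dissolved Tox21 10K compounds for 16 h at 37C. A LiveBLAzer B/G FRET substrate was loaded for 2 h at room temperature before fluorescence reading.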

[6] = qHTS assay to identify small molecule antagonists of the farnesoid-X-receptor (FXR) signaling pathway - cell viability counter screen (AID 743221; active means well fitted cell-killing curve with a large enough effect in the repeat runs, not every such curve was filed as active; further: nearly all actives have a fitted effect of over 50% in size)
Procedure, shortened: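 HEK 293T FXR-bla cells, 5 h pre-incubation; compound + CDCA 50 uM final, 16 h, 37 C; beta-lactamase FRET read first, then CellTiter-Glo luminescence, 30 min RT.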

[7] = target: Vitamin D3 receptor (Homo sapiens) (UniProt P11473); assay: qHTS assay to identify small molecule agonists of the vitamin D receptor (VDR) signaling pathway (AID 743222; calls by dose curve)
Procedure, shortened: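 Tox21 cell reporter format: VDR-bla line, 16 h compound exposure in 5% CO2 at 37C, then fluorescence intensity after 2 h with LiveBLAzer B/G FRET substrate.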

[8] = target: Vitamin D3 receptor (Homo sapiens) (UniProt P11473); assay: qHTS assay to identify small molecule antagonists of the vitamin D receptor (VDR) signaling pathway (AID 743223; active means well fitted inhibition curve with a large enough effect in the signal ratio in the repeat runs, not every such curve was filed as active; the % refers to the signal ratio)
Procedure, shortened: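 Beta-lactamase reporter read-out: FRET substrate fluorescence after 2 h at room temperature, following 16 h exposure of VDR-bla cells to test compound plus 3 nM (final) 1alpha,25-dihydroxyvitamin D3 agonist at 37C.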

[9] = qHTS assay to identify small molecule agonists of the vitamin D receptor (VDR) signaling pathway - cell viability counter screen (AID 743224); further: series mostly up to about 63 µM; nearly all actives have a fitted effect of over 50% in size
Procedure, shortened: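 CellTiter-Glo viability readout on VDR-bla cells, measured after 16 h of compound treatment at 37C in the same wells.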

[10] = qHTS assay to identify small molecule antagonists of the vitamin D receptor (VDR) signaling pathway - cell viability counter screen (AID 743225); further: nearly all actives have a fitted effect of over 50% in size
Procedure, shortened: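 Viability counter screen run in the same wells as the beta-lactamase reporter assay: HEK 293T VDR-UAS-bla cells, 16 h compound exposure at 37C with 3 nM (final) 1-alpha,25-dihydroxyvitamin D3. CellTiter-Glo luminescence, 30 min, room temperature.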

[11] = qHTS assay to identify small molecule agonists of the NFkB signaling pathway - cell viability counter screen (AID 1159515; calls by dose curve; further: series mostly up to about 61 µM; nearly all actives have a fitted effect of over 55% in size)
Procedure, shortened: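 Tox21 library compounds were tested for cytotoxicity against NFkB-bla ME-180 cells during a 5 hr exposure at 37 C. CellTiter-Glo luminescence served as the viability read-out.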

[12] = qHTS assay to identify small molecule agonists of the endoplasmic reticulum stress response signaling pathway (AID 1159516; active means well fitted activation curve with a large enough effect in the signal ratio in the repeat runs, not every such curve was filed as active; the % refers to the signal ratio; further: potency means the concentration at half of the fitted maximal effect)
Procedure, shortened: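 Fluorescence at 460 and 530 nm (405 nm excitation) reports beta-lactamase from an ER stress response element in HeLa cells treated 5 hr at 37 C.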

[13] = qHTS assay to identify small molecule agonists of the endoplasmic reticulum stress response signaling pathway - cell viability counter screen (AID 1159517; calls by dose curve)
Procedure, shortened: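 Cpd-treated ESRE-bla HeLa (5 hr, 37 C) → LiveBLAzer 2 hr RT → CellTiter-Glo 30 min RT → luminescence.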

[14] = qHTS assay to identify small molecule antagonists of the retinoid-related orphan receptor gamma (ROR-gamma) signaling pathway - cell viability counter screen (AID 1159520); further: nearly all actives have a fitted effect of over 50% in size
Procedure, shortened: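 Tet-on ROR gamma CHO cells (1,000/well) were plated 4 hr, given compounds in DMSO for 2 hr at 37 C, then induced with 1 uM final doxycycline for 16 hr. Viability was read as ATP by CellTiter-Glo luminescence after 30 min.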

[15] = qHTS assay to identify small molecule agonists of the AP-1 signaling pathway - cell viability counter screen (AID 1159525; calls by dose curve; further: nearly all actives have a fitted effect of over 55% in size)
Procedure, shortened: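 Each titration point was normalised to DMSO and tetra n-octyl ammonium bromide controls. The read was Cell Titer Glo luminescence after 30 min at RT, following 5 h compound exposure of ME-180 AP-1-bla cells at 37 °C.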

[16] = qHTS assay to identify small molecule agonists of the AP-1 signaling pathway (AID 1159526; calls by dose curve)
[17] = target: Retinoic acid receptor RXR-alpha (Homo sapiens) (UniProt P19793); assay: qHTS assay to identify small molecule agonists of the RXR signaling pathway (AID 1159527; calls by dose curve; further: nearly all actives have a fitted effect of over 35% in size; further: potency means the concentration at half of the fitted maximal effect)
Procedure, shortened: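 Agonist mode; 9-cis retinoic acid positive control. HEK 293T UAS-bla reporter cells, 2% charcoal-stripped FBS, 16 hr compound exposure at 37 C/5% CO2. LiveBLAzer B/G FRET substrate 2 hr RT; ex 405, em 460/530 nm.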

[18] = target: Nuclear receptor ROR-gamma (Homo sapiens) (UniProt P51449); assay: qHTS assay to identify small molecule antagonists of the retinoid-related orphan receptor gamma (ROR-gamma) signaling pathway (AID 1159521; further: nearly all actives have a fitted effect of over 50% in size; further: potency means the concentration at half of the fitted maximal effect)
Procedure, shortened: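 Luminescence readout (ONE-Glo, 30 min RT) after 16 h doxycycline induction; loss of signal scored as antagonism. CHO cells with TET-inducible RORγ and RORE-LUC reporter; compounds added 2 h before 1 uM final doxycycline.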

[19] = target: Peroxisome proliferator-activated receptor delta (Homo sapiens) (UniProt Q03181); assay: qHTS assay to identify small molecule antagonists of the peroxisome proliferator-activated receptor delta (PPARd) signaling pathway (AID 743215; active means well fitted inhibition curve with a large enough effect in the signal ratio in the repeat runs, not every such curve was filed as active; the % refers to the signal ratio;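 further: cells stimulated with agonist L165041 at 300 nM final during compound exposure; series mostly up to about 62 µM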)
Procedure, shortened: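 Here, a reporter line (HEK293H, beta-lactamase under a UAS) measures PPARd signaling. Compounds are tested against agonist L165041 at 300 nM final concentration over 17 h at 37 C, with fluorescence read after substrate.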

[20] = target: Bile acid receptor (Homo sapiens) (UniProt Q96RI1); assay: qHTS assay to identify small molecule antagonists of the farnesoid-X-receptor (FXR) signaling pathway (AID 743217; active means well fitted inhibition curve with a large enough effect in the signal ratio in the repeat runs, not every such curve was filed as active; the % refers to the signal ratio)
Procedure, shortened: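 Test compounds are pin-transferred onto FXR-bla HEK 293T cells, then chenodeoxycholic acid is added at 50 uM final. After 16 h at 37 °C, LiveBLAzer B/G substrate is applied for 2 h at room temperature and fluorescence read.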

Peroxisome proliferator-activated receptor delta (Homo sapiens), sequence (Q03181 whole entry, looked up): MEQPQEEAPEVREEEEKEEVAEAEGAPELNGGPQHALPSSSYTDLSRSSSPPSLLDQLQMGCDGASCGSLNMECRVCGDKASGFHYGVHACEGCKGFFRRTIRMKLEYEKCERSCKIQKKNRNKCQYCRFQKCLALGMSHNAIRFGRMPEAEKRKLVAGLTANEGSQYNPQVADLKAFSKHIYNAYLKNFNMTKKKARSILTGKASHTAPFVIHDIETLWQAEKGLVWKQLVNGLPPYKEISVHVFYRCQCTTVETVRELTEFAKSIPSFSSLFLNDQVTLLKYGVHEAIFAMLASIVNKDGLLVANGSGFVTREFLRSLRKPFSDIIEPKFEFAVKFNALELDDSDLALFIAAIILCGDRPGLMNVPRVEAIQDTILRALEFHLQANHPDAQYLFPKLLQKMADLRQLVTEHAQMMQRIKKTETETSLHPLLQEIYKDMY
Retinoic acid receptor RXR-alpha (Homo sapiens), sequence (P19793 whole entry, looked up): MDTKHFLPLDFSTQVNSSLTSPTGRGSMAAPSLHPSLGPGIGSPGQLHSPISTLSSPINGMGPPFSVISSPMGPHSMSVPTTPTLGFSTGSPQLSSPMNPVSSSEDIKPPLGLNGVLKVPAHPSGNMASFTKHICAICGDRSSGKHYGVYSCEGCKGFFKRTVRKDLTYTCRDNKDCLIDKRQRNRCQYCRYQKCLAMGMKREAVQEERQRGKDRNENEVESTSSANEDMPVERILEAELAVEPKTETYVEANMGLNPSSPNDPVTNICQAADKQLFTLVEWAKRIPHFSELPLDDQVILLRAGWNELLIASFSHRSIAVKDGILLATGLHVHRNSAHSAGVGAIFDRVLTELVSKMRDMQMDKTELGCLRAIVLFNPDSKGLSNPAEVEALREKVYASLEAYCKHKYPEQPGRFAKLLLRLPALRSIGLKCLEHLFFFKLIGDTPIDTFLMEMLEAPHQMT
Bile acid receptor (Homo sapiens), sequence (Q96RI1 whole entry, looked up): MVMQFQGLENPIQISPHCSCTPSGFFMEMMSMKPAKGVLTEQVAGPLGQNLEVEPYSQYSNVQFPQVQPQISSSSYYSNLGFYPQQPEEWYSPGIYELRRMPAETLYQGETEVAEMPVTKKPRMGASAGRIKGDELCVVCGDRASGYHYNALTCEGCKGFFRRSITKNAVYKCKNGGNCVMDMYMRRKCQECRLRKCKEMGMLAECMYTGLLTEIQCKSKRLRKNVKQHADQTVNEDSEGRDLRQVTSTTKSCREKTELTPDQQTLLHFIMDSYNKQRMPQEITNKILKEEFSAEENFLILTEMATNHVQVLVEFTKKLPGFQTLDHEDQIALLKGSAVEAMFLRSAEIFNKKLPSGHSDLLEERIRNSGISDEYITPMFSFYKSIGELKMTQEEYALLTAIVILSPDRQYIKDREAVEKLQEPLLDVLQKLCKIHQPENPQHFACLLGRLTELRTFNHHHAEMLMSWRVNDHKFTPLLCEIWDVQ
Vitamin D3 receptor (Homo sapiens), sequence (P11473 whole entry, looked up): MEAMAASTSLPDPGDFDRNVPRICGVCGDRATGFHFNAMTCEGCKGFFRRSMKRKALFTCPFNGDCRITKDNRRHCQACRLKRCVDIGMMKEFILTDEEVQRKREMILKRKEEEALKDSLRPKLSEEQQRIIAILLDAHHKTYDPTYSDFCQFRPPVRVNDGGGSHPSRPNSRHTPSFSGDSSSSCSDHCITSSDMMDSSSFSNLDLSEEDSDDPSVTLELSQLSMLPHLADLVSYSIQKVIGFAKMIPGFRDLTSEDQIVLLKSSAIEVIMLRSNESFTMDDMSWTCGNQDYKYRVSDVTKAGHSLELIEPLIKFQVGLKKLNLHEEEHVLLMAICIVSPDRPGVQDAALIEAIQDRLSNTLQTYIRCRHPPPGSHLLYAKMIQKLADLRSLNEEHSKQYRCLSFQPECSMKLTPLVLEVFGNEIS

OCCCl
Potency [1]: inactive
outcome [2]: inactive
Potency [3]: inactive
Potency [4]: inactive
outcome [5]: inactive
Potency [6]: inactive
outcome [7]: inactive
Potency [8]: inactive
Potency [9]: inactive
Potency [10]: inactive
Potency [11]: inactive
Potency [12]: inactive
Potency [13]: inactive
Potency [14]: inactive
Potency [15]: inactive
Potency [16]: inactive
Potency [17]: 19.5 µM (active)

C#C[C@]1(O)CC[C@H]2[C@@H]3CCC4=CC(=O)CCC4=C3C=C[C@@]21CC
Potency [1]: inactive
Potency [3]: inactive
Potency [9]: inactive
Potency [11]: inactive
Potency [12]: inactive
Potency [13]: inactive
Potency [14]: inactive
Potency [18]: 9.44 µM (active)
Potency [16]: inactive
Potency [17]: inactive

CCOP(=O)(O)C(N)=O
Potency [1]: inactive
outcome [2]: inactive
Potency [3]: inactive
Potency [19]: inactive
Potency [20]: inactive
Potency [4]: inactive
outcome [5]: inactive
Potency [6]: inactive
outcome [7]: inactive
Potency [8]: inactive
Potency [9]: inactive
Potency [10]: inactive
Potency [11]: inactive
Potency [12]: inactive
Potency [13]: inactive
Potency [14]: inactive
Potency [15]: inactive
Potency [16]: inactive
Potency [17]: inactive

NCCc1cc(O)c(O)cc1O
Potency [1]: inactive
outcome [2]: inactive
Potency [3]: inactive
Potency [19]: inactive
Potency [4]: inactive
Potency [6]: inactive
outcome [7]: inactive
Potency [8]: inactive
Potency [10]: inactive
Potency [11]: inactive
Potency [12]: 4.25 µM (active)
Potency [13]: inactive
Potency [14]: inactive
Potency [15]: inactive
Potency [16]: inactive
Potency [17]: inactive

Clc1ccc(Cl)c(Cl)c1
Potency [1]: inactive
Potency [3]: inactive
Potency [4]: inactive
Potency [6]: inactive
outcome [7]: inactive
Potency [8]: inactive
Potency [9]: inactive
Potency [10]: inactive
Potency [11]: inactive
Potency [12]: inactive
Potency [13]: inactive
Potency [14]: inactive
Potency [18]: inactive
Potency [16]: inactive
Potency [17]: inactive and 12.3 µM (active)

CCC[N+](CCC)(CCC)CCC
Potency [1]: inactive
outcome [2]: inactive
Potency [3]: inactive
Potency [19]: inactive
Potency [4]: inactive
Potency [6]: inactive
Potency [9]: inactive
Potency [10]: inactive
Potency [11]: inactive
Potency [12]: inactive
Potency [13]: inactive
Potency [14]: inactive
Potency [18]: inactive
Potency [16]: inactive
Potency [17]: inactive

C[C@H](N)[C@H](O)c1ccc(O)c(O)c1
Potency [1]: inactive
outcome [2]: inactive
Potency [19]: inactive
Potency [4]: inactive
Potency [6]: inactive
Potency [9]: inactive
Potency [10]: inactive
Potency [11]: inactive
Potency [12]: inactive
Potency [13]: inactive
Potency [14]: inactive
Potency [18]: inactive
Potency [16]: inactive
Potency [17]: inactive

Cc1nnc(-c2ccccc2)c(=O)n1N
Potency [1]: inactive
outcome [2]: inactive
Potency [3]: inactive
Potency [19]: inactive
Potency [20]: inactive
Potency [4]: inactive
Potency [6]: inactive
outcome [7]: inactive
Potency [10]: inactive
Potency [11]: inactive
Potency [12]: inactive
Potency [13]: inactive
Potency [14]: inactive
Potency [15]: inactive
Potency [16]: inactive
Potency [17]: inactive

C[C@H]1[C@@H]2Cc3ccc(O)cc3[C@@]1(C)CCN2C
Potency [1]: inactive
Potency [3]: inactive
Potency [19]: inactive
Potency [4]: inactive
outcome [5]: inactive
Potency [6]: inactive
outcome [7]: inactive
Potency [9]: inactive
Potency [11]: inactive
Potency [12]: inactive
Potency [13]: inactive
Potency [14]: inactive
Potency [18]: inactive
Potency [16]: inactive
Potency [17]: inactive

C=CC(=O)OCC
Potency [1]: inactive
outcome [2]: inactive
Potency [19]: inactive
Potency [4]: inactive
outcome [5]: inactive
Potency [6]: inactive
Potency [9]: inactive
Potency [10]: inactive
Potency [11]: inactive
Potency [12]: inactive
Potency [13]: inactive
Potency [14]: inactive
Potency [18]: inactive
Potency [16]: inactive
Potency [17]: inactive

CCC(=O)O[C@@H]1C=C2CCC3C(CCC4(C)C3CC[C@@H]4OC(=O)CC)C2CC1 (stereo partly drawn)
Potency [1]: inactive
outcome [2]: inactive
Potency [3]: inactive
Potency [19]: inactive
Potency [4]: inactive
Potency [6]: inactive
outcome [7]: inactive
Potency [9]: inactive
Potency [11]: inactive
Potency [12]: inactive
Potency [13]: inactive
Potency [18]: inactive
Potency [15]: inactive
Potency [16]: inactive
Potency [17]: inactive

CC(C)(C)NCC(O)c1cc(Cl)c(N)c(C(F)(F)F)c1 (stereo not drawn)
Potency [1]: inactive
outcome [2]: inactive
Potency [3]: inactive
Potency [19]: inactive
Potency [4]: inactive
Potency [6]: inactive
outcome [7]: inactive
Potency [8]: inactive
Potency [9]: inactive
Potency [10]: inactive
Potency [11]: inactive
Potency [12]: inactive
Potency [13]: inactive
Potency [14]: inactive
Potency [16]: inactive
Potency [17]: inactive

CCC1CCC(=O)O1 (stereo not drawn)
Potency [1]: inactive
Potency [3]: inactive
Potency [19]: inactive
Potency [4]: inactive
Potency [6]: inactive
outcome [7]: inactive
Potency [9]: inactive
Potency [10]: inactive
Potency [11]: inactive
Potency [12]: inactive
Potency [13]: inactive
Potency [18]: inactive
Potency [15]: inactive
Potency [16]: inactive
Potency [17]: inactive
